# Test results from PubChem BioAssay AID588520 (NMMLSC, 2011).
# About 65 (4%) of roughly 1,700 compounds were called active. The list is a sample of the results. Unmarked numbers belong to inactive results. Cut-off read from the data, not from the text of the source: active = Nile Red retention ratio vs DMSO above about 190%; inactive = the rest.
# Tested on: Candida albicans drug resistance protein 2 (Cdr2) efflux pump, expressed in S. cerevisiae
# Test: Cdr2 pump blockade via Nile Red retention – S. cerevisiae AD/CaCDR2, flow cytometry, cherry pick 1, singleplex, confirmation (AID 588520);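 note: higher ratio means more blocking of Cdr2 efflux of the dye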
# Conditions: at 10 µM, active compounds read high
row,Structure (SMILES),Nile Red retention ratio vs DMSO
1,CCOC(=O)CNC(=O)CSc1nnnn1-c1cc(C)ccc1C,102%
2,COc1ccc(/C=C(\C#N)c2c[nH]c3ccccc23)cc1,98.5%
3,C=CCC[C@@H](Cc1ccc(F)cc1)C(=O)OC[C@H](Cc1c[nH]c2ccccc12)NC(=O)[C@@H](CC=C)CC(=O)N(CCO)Cc1ccccc1,123%
4,Cc1ccc(OCc2cc(C(=O)N(C)CCc3ccccc3)no2)cc1C,97.7%
5,COc1ccc(C(=O)C2CCCN(Cc3cccn3-c3ccccn3)C2)c(C)c1 (centres undefined),98.5%
6,Cc1c(CCOC(=O)CC23CC4CC(CC(C)(C4)C2)C3)sc[n+]1Cc1ccc([N+](=O)[O-])cc1,821% (active)
7,CCNc1c(NS(=O)(=O)c2ccc(C3CCCCC3)cc2)c(=O)oc2ccccc12,98.7%
8,O=C(CSc1nnc(-c2cccnc2)n1Cc1ccco1)c1ccc(Cl)c(Cl)c1,107%
9,Cc1csc(NC(=O)c2ccc(-c3ccc(Cl)cc3Cl)o2)n1,104%
10,O=C(Cc1ccc(Br)cc1)N1CCN(c2ccccn2)CC1,85.2%
11,CC[n+]1cc(C)ccc1/C=C/c1ccc(N(C)C)cc1,118%
12,COc1ccccc1/C=C/C=N/n1c(-c2ccc(Cl)cc2Cl)n[nH]c1=S,119%
13,Cc1oc2cc3oc(=O)ccc3cc2c1C,107%
14,CSCCC(NS(=O)(=O)c1ccc(C)cc1)C(=O)N1CCCC1 (centres undefined),89.3%
15,Cc1nn(C)cc1N1C(=O)c2cccc3c(N)ccc(c23)C1=O,106%
16,CCCc1nnc(SCC(=O)Nc2ccc(C(=O)OCC)cc2)o1,133%
17,Cc1ccc(Cn2nnc3c(=O)[nH]c(C4CCN(S(=O)(=O)/C=C/c5ccccc5)CC4)nc32)cc1,93%
18,COc1ccc(C(=O)NC(=S)Nc2ccc(N3CCCC3)cc2)cc1OC,95.1%
19,COc1cccc(NC(=O)CN(C)C(=O)/C=C/c2cc(OC)ccc2OC)c1,97.5%
20,O=C(/C=C/c1c(Cl)cccc1Cl)NCc1ccccc1,102%
21,Cc1ccc(/C=C(\C#N)C(=O)Nc2cccc3ncccc23)o1,93%
22,COc1ccc(NC(=S)N2CCc3cc(OC)c(OC)cc3C2)cc1,99.3%
23,O=S(=O)(c1ccccc1)N1CCc2ccccc21,83.1%
24,Cc1ccc(N=C2NC(=O)/C(=C/C=C/c3ccco3)S2)cc1C,114%
25,O=C1NC(=O)C2C1C(c1ccc([N+](=O)[O-])cc1)=NN2Cc1ccccc1 (centres undefined),112%

row,Structure (SMILES),Nile Red retention ratio vs DMSO
1,COc1ccc(C(=O)NC2CC(C)(C)Cc3c2cnn3-c2ccccc2)c(OC)c1 (centres undefined),100%
2,CCCCCCCCCCCCCCCC(=O)OC/C=C(C)/C=C/C=C(C)/C=C/C1=C(C)CCCC1(C)C,123%
3,Cc1ccc2[nH]c3c(=O)n(CC(=O)NCCc4ccc(Cl)cc4)ncc3c2c1,137%
4,Cc1cccc(NC(=O)COc2ccccc2C)n1,95.6%
5,CC12CCC(C(=O)N(c3cccc(Cl)c3)C1=O)C2(C)C (centres undefined),110%
6,CC(C)C(=O)N1CCC2(CC1)Oc1ccc(F)cc1C(=O)C21CC(c2ccccc2)=NO1 (centres undefined),102%
7,Cc1nc2c(C(=O)NCc3ccc4c(c3)OCO4)c[nH]n2c(=O)c1Cc1ccccc1F,108%
8,CCCCOc1ccc(C(=O)NCC(=O)OCC(=O)c2c(N)n(C)c(=O)n(C)c2=O)cc1,103%
9,CC(/C=N/NC(=O)c1cc(-c2ccc3ccccc3c2)n[nH]1)=C\c1ccco1,95.4%
10,CCOc1ccc(C2/C(=C(/O)c3ccc4c(c3)CC(C)O4)C(=O)C(=O)N2CCCn2ccnc2)cc1 (centres undefined),94.1%
11,O=C(NCc1ccccc1)C(=O)NCC1OCCN1S(=O)(=O)c1ccc(Br)cc1 (centres undefined),84.8%
12,O=C(Cc1ccccc1)NCC1OCCc2ccccc21 (centres undefined),117%
13,Cc1nn(C)cc1C(=O)Nc1ccccc1Br,104%
14,O=C(CNC(=O)c1ccc(-c2ccccc2)cc1)OCc1ccc(Cl)cc1,120%
15,CCOC(=O)c1c(NC(=S)NC(=O)c2ccco2)sc2c1CCCC2,95.4%
16,COc1ccc(S(=O)(=O)N2CCOC2CNC(=O)C(=O)NCc2ccc(F)cc2)cc1 (centres undefined),114%
17,Cc1ccc(Cn2c(C)nc3c(c2=O)c2nc4ccccc4nc2n3Cc2ccco2)cc1,104%
18,CCOc1ccc(/C=C2\SC(=S)N(NC(=O)c3ccncc3)C2=O)cc1OC,105%
19,CCCCCC(=O)Nc1ccc(C(=O)N/N=C/c2ccc([N+](=O)[O-])cc2)cc1,105%
20,CN=C(c1ccccc1)c1c(C)cccc1C,107%
21,O=C(Cn1c(COc2ccccc2)nc2ccccc21)Nc1cc(Cl)c(Cl)cc1Cl,110%
22,Cc1cc(C(=O)Nc2ccc(C)c(S(=O)(=O)N3CCOCC3)c2)c2ccccc2n1,83.1%
23,CC1CCc2c(sc(NC(=O)c3ccc(Cn4cc(Br)cn4)o3)c2C(N)=O)C1 (centres undefined),108%
24,CCNC(=O)c1c(O)c2cccc3c2n(c1=O)CC3,107%
25,COc1ccccc1NC(=O)C1CCCN1S(=O)(=O)c1ccc(Cl)cc1 (centres undefined),99.7%

row,Structure (SMILES),Nile Red retention ratio vs DMSO
1,C[n+]1ccc(/C=C/c2c[nH]c3ccccc23)cc1,140%
2,NNC(=O)COc1ccc(C2SCCS2)cc1,98.5%
3,CCCc1nc(N2CCN(C)CC2)c2sc(=S)n(-c3ccccc3)c2n1,99.6%
4,CSCCC(NC(=O)COc1ccccc1)C(=O)OCCOc1ccc(Br)cc1 (centres undefined),91.4%
5,CN(C)S(=O)(=O)c1cc(C(=O)Nc2ccn(C)n2)c(Cl)cc1Cl,99.3%
6,O=C(Nc1ccc(NC(=O)c2cccs2)cc1)c1ccc2ccccc2c1,108%
7,CCOc1ccccc1/C=c1\sc2nc(-c3ccco3)nn2c1=O,116%
8,Cc1cc(/C=N/NC(=O)CC2(C)OCCO2)c(C)n1-c1ccc(Cl)c(Cl)c1,101%
9,Cc1ccc2c(c1)NC(=O)[C@@]1(C)[C@@H](c3ccccc3)[C@H]3COc4ccc(Cl)cc4[C@@H]3N1C2=O,102%
10,CCOc1ccc2nc(Cl)c(C3CC(c4ccccc4)=NN3C(=O)c3cccs3)cc2c1 (centres undefined),131%
11,CCc1ccc(NC(=O)Cn2ncn3c(cc4ccccc43)c2=O)cc1,101%
12,O=C(OCc1ccc(-c2ccccc2)cc1)c1cccc(O)c1,108%
13,O=C(CN1C(=O)C2C3CCC(C3)C2C1=O)Oc1ccc2ccccc2c1 (centres undefined),105%
14,CCCCN1C(=O)/C(=C/C=C2/C=Cc3ccccc3N2CC)SC1=S,108%
15,COc1ccc(-c2sc3ccccc3c2-c2ccc(OCCN3CCOCC3)cc2)cc1,101%
16,COc1ccc2[nH]c3c(C)c4cc[n+](C)cc4c(C)c3c2c1,97.2%
17,C/C(N)=C(/C#N)C(=O)COC(=O)c1cc(-c2cccc(Br)c2)nc2ccccc12,110%
18,O=C(CCCCCn1c(=O)[nH]c2ccccc2c1=O)NCCc1c[nH]c2ccccc12,96.3%
19,Cc1cc(C)cc(NC(=O)C(OC(=O)c2ccc(O)cc2)c2ccccc2)c1 (centres undefined),101%
20,CCn1c(/C=C/c2ccc([N+](=O)[O-])o2)nc2ccccc2c1=O,212% (active)
21,CN1CCN(S(=O)(=O)c2ccc(NC(=S)NC(=O)C3CC3)cc2)CC1,103%
22,COc1ccc(C(=O)NC2CCCc3c2cnn3-c2cccc(C)c2C)c(OC)n1 (centres undefined),93.2%
23,COc1ccccc1CSc1ncc(-c2ccc([N+](=O)[O-])cc2)[nH]1,87.5%
24,CC(/C=C/c1ccccc1)=N\NC(=O)C1CC1(C)c1ccccc1 (centres undefined),94%
